From PubChem BioAssay
TGFb inhibitor: TGF-b pathway inhibition; HepG2 CAGA-GFP TGF-b/SMAD3 reporter, GFP fluorescence, 18 h; TGF-beta stimulated, 500 pg/mL final; Potency, µM (highest dose often 46.1 µM), for the others: at the highest dose activity, negative = inhibition, usual class: inhibitors; 410,000 tested, 1.2% active; AID 588855; note: % is set by controls: 0 for no effect and ±100 for the full control effect; nearly all actives have a fitted effect of over 65% in size
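Smad-responsive CAGA-GFP expression was quantified in HEPG2 cells exposed to compounds and 500 pg/mL final TGF-beta for 18 h at 37 degrees C; unstimulated wells defined full inhibition.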
HT1080 IDH1KD tx: toxicity to HT-1080 IDH1 knockdown cells (counter line); AID 686971; Potency, µM (titrated, usually from 46.1 µM), without a hit: top-dose activity, negative = toxicity, actives largely listed as cytotoxic; HT-1080 IDH1 knockdown viability, ATP luminescence, 48 h; 360,000 tested, 2% active;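 note: 0% = DMSO wells and -100% = cell-free medium wells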
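Using the IDH1-knockdown HT-1080 line run in the same batch and compound series as the NT line, viability after 48 h at 37 °C was determined by CellTiter-Glo luminescence and expressed as % activity.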
HT1080-NT tox: kills 2HG-producing HT-1080-NT fibrosarcoma cells. HT-1080-NT fibrosarcoma viability, CellTiter-Glo ATP luminescence, 48 h. Potency, µM (series often up to 46.1 µM), without a hit: at the top dose activity, negative = less viability, usual class: cytotoxic. 360,000 tested, 1.6% active. AID 686970;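 note: NT is the 2HG producing partner of a matched IDH1 knockdown line; 0% = DMSO-treated cells and -100% = media-only wells without cells; nearly all actives have a fitted effect of over 55% in size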
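A 48-hour cytotoxicity screen used HT-1080-NT cells plated 2 hours before compound delivery. ATP-based CellTiter-Glo luminescence measured viability, normalized to DMSO and no-cell controls.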
HepG2 tox: kills HepG2 cells in TGF-b inhibitor counter-screen; 410,000 tested, 0.76% active; Potency, µM (series often up to 46.1 µM), for inactives: at the highest dose activity change, negative = cytotoxicity, usual class: cytotoxic; HepG2 CAGA-GFP viability, ATP luminescence, 18 h; AID 588856
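CellTiter-Glo luminescence gave cytotoxicity after 18 hours at 37 degrees C. The cells were HepG2 CAGA-GFP in 1% FBS DMEM, stimulated with 500 pg/mL TGF-beta after compound addition. %Activity was normalised to no-cell wells (complete cell-killing) and DMSO (no toxicity), and curves were fitted and classified.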
S2 tox: viability counter-screen for ATXN expression inhibitors; S2 cells (HEK-293 line with an ATXN2-luciferase reporter) viability, CellTiter-Fluor protease fluorescence, 24 h; Potency, µM (doses to about 56.7 µM), actives largely listed as cytotoxic; 400,000 tested, 0.49% active; AID 651635; note: nearly all actives have a fitted effect of over 40% in size
ATXN2 expr inh: reduces ATXN2 reporter expression in HEK-293 cells; HEK-293 ATXN2-luciferase reporter, luminescence, 24 h; Potency, µM (highest dose often 57 µM), for inactives: at the highest dose activity change, negative = inhibition, usual class: inhibitors; 360,000 tested, 0.72% active; AID 1745845; note: % is set by controls: 0 for no effect and ±100 for the full control effect; nearly all actives have a fitted effect of over 55% in size
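qHTS (up to 57 uM final) was run with 24 h compound exposure of reporter cells at 37 °C. Each well was multiplexed: SteadyGlo luminescence measured ATXN2-luciferase expression after a fluorogenic Gly-Phe-AFC viability readout (25 uM final).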
Numbers without * were called inactive; i = inactive; ? = inconclusive; nt = no result given; ! = not active in a repeat. Shown are actives, neighbours in structure and some others; about 3.8% of the full set was active somewhere. Calls come from the whole dose curve; as a rule, active = well fitted curve in the direction sought with a large enough effect; inconclusive = small, poorly fitted or top-dose-only effect, or another doubt; inactive = no such curve, though single readings can be large; an effect the other way counts as inactive or inconclusive. Potency is the fitted concentration of half-maximal effect.

SMILES	TGFb inhibitor	HT1080 IDH1KD tx	HT1080-NT tox	HepG2 tox	S2 tox	ATXN2 expr inh
COc1ccc(/C=N/NC(=O)c2cccc3ccccc23)c(OC)c1OC	-11.1%	16.4µM*	?	-9.9%	i	-10.9%
COc1nccnc1NS(=O)(=O)c1ccc(N=Cc2c(C)[nH]n(-c3ccc(C)c(C)c3)c2=O)cc1	?	7.94µM*	10µM*	10µM*	i	11.8%
CC(C)CNc1ncnc2c1ncn2[C@H]1CN(Cc2ccc(-c3ccccc3)cc2)C[C@@H](CO)O1	?	?	18.4µM*	-26.2%	?	?
Oc1c(CN2CCCCC2)ccc2cccnc12	?	3.26µM*	2.06µM*	-31.1%	?	?
CCOc1ccc(OCC)c(NC(=O)c2cc(CN3CCOCC3)on2)c1	-28.9%	nt	nt	2.6%	i	3.8%
Cc1ccccc1C(=O)NNC(=S)NC(=O)c1ccc(Cl)cc1Cl	?	0.0%	?	-15.9%	i	-8.8%
COc1ccc(N2C3=C(CC4=C2CC(C)(C)CC4=O)C(=O)CC(C)(C)C3)cc1	?	?	7.08µM*	15.8µM*	i	15.8µM*
COc1ccc(C(=O)CSC#N)cc1OC	?	20.6µM*	?	-41.8%	i	-0.4%
c1cn2c(NC3CCCCC3)c(-c3ccc(SC4CCCCC4)cc3)nc2cn1	2.82µM*	?	?	-0.8%	nt	10.0%
CC(C)(C)NC(=O)C(c1ccncc1)n1c(-c2ccc(C(F)(F)F)cc2)nc2ccccc21 (stereo unspecified)	nt	20.6µM*	?	nt	nt	nt
Cc1nn(Cc2ccc(Cl)cc2Cl)c(C)c1NC(=O)NC12CC3CC(CC(C3)C1)C2	0.0%	18.4µM*	-13.9%	14.9%	i	-28.9%
Oc1ccc(Cc2ccccc2)c2cccnc12	-19.7%	?	?	-5.4%	i	?
O=S(=O)(NCC(Nc1ccc(Cl)cc1)c1ccccc1)c1ccccc1 (stereo unspecified)	?	?	?	15.8µM*!	nt	?
C[C@H]1CN([C@@H](C)CO)C(=O)Cc2cc(NC(=O)CCC(F)(F)F)ccc2O[C@H]1CN(C)Cc1ccc(C(F)(F)F)cc1	?	?	?	-20.8%	nt	?
Cc1[nH][nH]c(=O)c1C(c1c(C)[nH][nH]c1=O)c1cn(Cc2ccc(F)cc2)c2ccccc12	-3.3%	?	-29.2%	-21.2%	i	-26.8%
N#C/C(=C\c1ccccc1[N+](=O)[O-])C(=O)NC1CCCCC1	-7.2%	18.4µM*	?	-2.3%	i	-3.5%
O=c1c2sc3ccccc3c2n(Cc2ccccc2Cl)c(=O)n1Cc1ccccc1	-12.8%	nt	nt	-15.8%	i	6.2%
Clc1ccccc1Cn1c(/C=C/c2ccco2)nc2ccccc21	?	23.1µM*	?	-39.3%	i	-31.0%
Cc1ccc(NC(CNS(=O)(=O)c2ccc(Cl)cc2)c2ccccc2)cc1 (stereo unspecified)	?	?	?	-82.7%	i	?
CCCn1c(CC)nc([N+](=O)[O-])c1S(=O)(=O)c1ccccc1	?	?	?	11.2µM*	nt	?
CCCN(C(=O)CCl)C1=CCCCC1	-1.2%	?	10.3µM*	-17.9%	nt	8.44µM*
CCS(=O)(=O)n1nc(-c2ccc(C)cc2)nc1N	-1.5%	19.3%	20.7%	4.5%	i	-11.6%
CC(C)c1nc2sc3c(SCC(=O)NCc4ccco4)ncnc3c2c2c1CCC2	-2.5%	?	?	-3.6%	i	-0.7%
COc1ccc(NC(=O)CSc2ccc3nc(-c4ccccc4)cn3n2)c(OC)c1	?	nt	nt	-19.4%	?	-28.6%
Cc1cccc(NC(=O)CSc2nc3c(sc4ccccc43)c(=O)n2CCCC(=O)NC2CCCC2)c1	-9.5%	nt	nt	-19.0%	nt	nt
SMILES	TGFb inhibitor	HT1080 IDH1KD tx	HT1080-NT tox	HepG2 tox	S2 tox	ATXN2 expr inh
COc1ccc2c(c1)CC(N1CCN(C)CC1)c1cc(OC)ccc1S2 (stereo unspecified)	?	20.6µM*	?	15.8µM*	?	28.2µM*
O=c1[nH]c(/C=C/c2cccc3ccccc23)nc2ccccc12	-22.2%	3.3%	8.3%	-22.1%	nt	-22.5%
CCCc1ccc(C(=O)NNc2ccccc2F)cc1	-5.7%	6.51µM*	?	-8.7%	i	nt
O=[N+]([O-])c1ccc2[nH]cc(S(=O)(=O)N3CCN(c4cccc(Cl)c4)CC3)c2c1	?	23.1µM*	20.6µM*	-39.6%	i	?
O=C(N/N=C/c1ccccc1F)NC12CC3CC(CC(C3)C1)C2	0.0%	1.1%	6.8%	-0.3%	i	38.6%
CCOc1ccc(CNC(=O)c2c(C)nn(-c3ccc(F)cc3)c2-n2cccc2)cc1	-8.1%	nt	nt	0.2%	?	?
c1ccc(COc2ccc(-c3cc4nc(NCCN5CCOCC5)ccn4n3)cc2)cc1	26.2%	18.4µM*	?	-42.9%	?	?
Cc1ccc(C2CC(=O)C=C(NCc3ccccc3)C2)cc1 (stereo unspecified)	5.8%	20.6µM*	?	0.1%	i	-14.4%
CCCCN(CC)CCNC(=O)c1cc2c(=O)n(C)c3ccccc3c2s1	?	?	?	12.6µM*	i	-32.1%
Oc1c(C(c2ccccc2)N2CCOCC2)sc2nc(-c3ccco3)nn12 (stereo unspecified)	-5.3%	nt	nt	-15.2%	nt	nt
COc1cccc(CNC(=O)CSc2ncc3c(n2)-c2cc(Cl)ccc2N(C)S3(=O)=O)c1	0.9%	nt	nt	-5.7%	i	-5.8%
Cc1cc(C(=O)NNc2ccccc2F)no1	6.3%	2.59µM*	5.17µM*	-4.3%	i	-31.7%
CC1CCC(C(C)C)C(OC(=O)CSc2nc(N)cc(=O)[nH]2)C1 (stereo unspecified)	-12.2%	-2.9%	-1.8%	-24.9%	i	-12.0%
